About 7,900 targets were measured; listed, in parts, are those with a hit and a random draw of the rest. About 0.6% of all pairs of compound and target were hits. A number with no mark means an inactive call.
Experiments:
Test in all cases: log2 fold change, soluble protein after heating vs DMSO (PISA); higher = thermal stabilisation; K562 cells, 10 uM, 30 min; active = over 0.2 and 3.5 SD of the protein, either way, in both replicates (recomputed)
bafetinib = compound: Cc1ccc(NC(=O)c2ccc(CN3CC[C@H](N(C)C)C3)c(C(F)(F)F)c2)cc1Nc1nccc(-c2cncnc2)n1 [bafetinib]
Method in brief: (§1)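 Aliquots of K562 cells (2×10^6 cells/mL) treated with 10 μM compound for 30 min were heated for 3 min over 48°C-58°C. After pooling and extraction in PBS with 0.5% NP-40 at 4°C, soluble protein from a 21,000xg, 90 min spin was quantified by TMTpro 16plex LC-MS/MS with channel sums equalised. Thermal stability is expressed against control samples, from duplicates, as a log2 fold change.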

[1] = compound: Cc1cccc(CC(=O)N2CCc3c2ccc(-c2cn(C)c4ncnc(N)c24)c3F)n1
Method in brief: as §1

nilotinib = compound: Cc1cn(-c2cc(NC(=O)c3ccc(C)c(Nc4nccc(-c5cccnc5)n4)c3)cc(C(F)(F)F)c2)cn1 [nilotinib]
Method in brief: as §1

[2] = compound: Cc1nc(Nc2n[nH]c3c2CN(C(=O)N[C@H](CN(C)C)c2ccccc2)C3(C)C)c2sccc2n1
Method in brief: as §1

dasatinib = compound: Cc1nc(Nc2ncc(C(=O)Nc3c(C)cccc3Cl)s2)cc(N2CCN(CCO)CC2)n1 [dasatinib]
Method in brief: as §1

[3] = compound: Cc1ncc(-c2ccnc(Nc3ccc(S(C)(=O)=O)cc3)n2)n1C(C)C
Method in brief: as §1

[4] = compound: Cn1cc(-c2ccc3c(c2)CCN3C(=O)Cc2cccc(C(F)(F)F)c2)c2c(N)ncnc21
Method in brief: as §1

[5] = compound: Cn1cc(-c2ccc3nnc(C(F)(F)c4ccc5ncccc5c4)n3n2)cn1
Method in brief: as §1

tipifarnib = compound: Cn1cncc1[C@@](N)(c1ccc(Cl)cc1)c1ccc2c(c1)c(-c1cccc(Cl)c1)cc(=O)n2C [tipifarnib]
Method in brief: as §1

mubritinib = compound: FC(F)(F)c1ccc(/C=C/c2nc(COc3ccc(CCCCn4ccnn4)cc3)co2)cc1 [mubritinib]
Method in brief: as §1

[6] = compound: NC(=O)Nc1cc(-c2cccc(F)c2)sc1C(=O)N[C@H]1CCCNC1
Method in brief: as §1

[7] = compound: NC(=O)c1cnc(N[C@@H]2CCCC[C@@H]2N)nc1Nc1cccc(-n2nccn2)c1
Method in brief: as §1

[8] = compound: NC1(c2ccc(-c3nc4ccn5c(=O)[nH]nc5c4cc3-c3ccccc3)cc2)CCC1
Method in brief: as §1

[9] = compound: NCC(=O)Nc1ccc(-n2nc(C(F)(F)F)cc2-c2ccc3c(ccc4ccccc43)c2)cc1
Method in brief: as §1

entinostat = compound: Nc1ccccc1NC(=O)c1ccc(CNC(=O)OCc2cccnc2)cc1 [entinostat]
Method in brief: as §1

vorinostat = compound: O=C(CCCCCCC(=O)Nc1ccccc1)NO [vorinostat]
Method in brief: as §1

citarinostat = compound: O=C(CCCCCCNC(=O)c1cnc(N(c2ccccc2)c2ccccc2Cl)nc1)NO [citarinostat]
Method in brief: as §1

silmitasertib = compound: O=C(O)c1ccc2c(c1)nc(Nc1cccc(Cl)c1)c1ccncc12 [silmitasertib]
Method in brief: as §1

[10] = compound: O=C1NC(=O)C(c2cnc3ccccn23)=C1c1cn2c3c(cc(F)cc13)CN(C(=O)N1CCCCC1)CC2
Method in brief: as §1

[11] = compound: c1cc(OCCN2CCCCC2)cc(-c2n[nH]c3ccc(-c4nnc[nH]4)cc23)c1
Method in brief: as §1

Sequence of UniProt Q53GQ0 (Q53GQ0 whole entry, looked up): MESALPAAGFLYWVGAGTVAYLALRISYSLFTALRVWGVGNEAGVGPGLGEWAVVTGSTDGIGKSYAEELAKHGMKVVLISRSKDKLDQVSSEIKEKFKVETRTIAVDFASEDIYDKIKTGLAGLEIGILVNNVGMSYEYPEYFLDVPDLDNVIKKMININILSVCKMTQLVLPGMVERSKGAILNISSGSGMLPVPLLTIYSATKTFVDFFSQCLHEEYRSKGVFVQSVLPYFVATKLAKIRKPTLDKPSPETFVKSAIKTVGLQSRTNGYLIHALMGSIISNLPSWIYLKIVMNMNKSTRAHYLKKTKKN
Sequence of UniProt P49841 (P49841 whole entry, looked up): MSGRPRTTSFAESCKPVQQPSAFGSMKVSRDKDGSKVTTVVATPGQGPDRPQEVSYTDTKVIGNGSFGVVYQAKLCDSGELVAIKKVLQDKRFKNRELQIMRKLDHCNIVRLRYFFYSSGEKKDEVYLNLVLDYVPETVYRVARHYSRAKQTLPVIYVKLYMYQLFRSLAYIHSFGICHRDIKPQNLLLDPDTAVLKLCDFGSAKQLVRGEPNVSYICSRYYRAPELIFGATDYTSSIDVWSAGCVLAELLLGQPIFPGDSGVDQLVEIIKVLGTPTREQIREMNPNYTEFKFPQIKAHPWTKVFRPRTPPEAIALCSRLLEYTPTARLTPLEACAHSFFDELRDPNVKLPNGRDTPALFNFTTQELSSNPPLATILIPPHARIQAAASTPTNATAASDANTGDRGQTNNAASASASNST
Sequence of UniProt P04066 (P04066 whole entry, looked up): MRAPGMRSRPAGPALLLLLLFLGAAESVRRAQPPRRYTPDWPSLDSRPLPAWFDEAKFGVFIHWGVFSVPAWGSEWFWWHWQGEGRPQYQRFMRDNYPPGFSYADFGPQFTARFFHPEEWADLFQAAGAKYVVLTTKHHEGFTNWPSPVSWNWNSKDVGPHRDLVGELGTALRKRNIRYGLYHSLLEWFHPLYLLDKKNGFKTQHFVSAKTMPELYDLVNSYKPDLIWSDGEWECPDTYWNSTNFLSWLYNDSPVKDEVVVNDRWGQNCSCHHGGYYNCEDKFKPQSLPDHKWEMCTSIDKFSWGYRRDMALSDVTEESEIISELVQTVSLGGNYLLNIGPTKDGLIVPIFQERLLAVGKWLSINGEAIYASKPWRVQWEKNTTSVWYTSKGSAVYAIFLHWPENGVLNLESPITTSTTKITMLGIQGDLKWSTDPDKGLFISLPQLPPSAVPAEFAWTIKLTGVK
Sequence of UniProt P00367 (P00367 whole entry, looked up): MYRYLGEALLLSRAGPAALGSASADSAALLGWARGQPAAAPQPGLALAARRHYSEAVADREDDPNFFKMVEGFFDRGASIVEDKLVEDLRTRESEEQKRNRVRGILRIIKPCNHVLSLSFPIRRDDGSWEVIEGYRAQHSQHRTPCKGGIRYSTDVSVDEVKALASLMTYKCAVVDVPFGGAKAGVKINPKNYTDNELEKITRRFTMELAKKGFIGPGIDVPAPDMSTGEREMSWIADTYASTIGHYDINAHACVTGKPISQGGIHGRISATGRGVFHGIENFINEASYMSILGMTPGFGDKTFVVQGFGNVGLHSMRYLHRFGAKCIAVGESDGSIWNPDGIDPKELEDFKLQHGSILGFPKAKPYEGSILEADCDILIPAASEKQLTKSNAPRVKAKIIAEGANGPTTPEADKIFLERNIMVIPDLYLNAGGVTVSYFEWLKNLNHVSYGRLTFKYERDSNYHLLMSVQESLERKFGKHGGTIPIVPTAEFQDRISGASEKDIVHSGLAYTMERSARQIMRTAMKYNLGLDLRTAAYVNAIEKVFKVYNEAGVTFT
Sequence of UniProt P23327 (P23327 whole entry, looked up): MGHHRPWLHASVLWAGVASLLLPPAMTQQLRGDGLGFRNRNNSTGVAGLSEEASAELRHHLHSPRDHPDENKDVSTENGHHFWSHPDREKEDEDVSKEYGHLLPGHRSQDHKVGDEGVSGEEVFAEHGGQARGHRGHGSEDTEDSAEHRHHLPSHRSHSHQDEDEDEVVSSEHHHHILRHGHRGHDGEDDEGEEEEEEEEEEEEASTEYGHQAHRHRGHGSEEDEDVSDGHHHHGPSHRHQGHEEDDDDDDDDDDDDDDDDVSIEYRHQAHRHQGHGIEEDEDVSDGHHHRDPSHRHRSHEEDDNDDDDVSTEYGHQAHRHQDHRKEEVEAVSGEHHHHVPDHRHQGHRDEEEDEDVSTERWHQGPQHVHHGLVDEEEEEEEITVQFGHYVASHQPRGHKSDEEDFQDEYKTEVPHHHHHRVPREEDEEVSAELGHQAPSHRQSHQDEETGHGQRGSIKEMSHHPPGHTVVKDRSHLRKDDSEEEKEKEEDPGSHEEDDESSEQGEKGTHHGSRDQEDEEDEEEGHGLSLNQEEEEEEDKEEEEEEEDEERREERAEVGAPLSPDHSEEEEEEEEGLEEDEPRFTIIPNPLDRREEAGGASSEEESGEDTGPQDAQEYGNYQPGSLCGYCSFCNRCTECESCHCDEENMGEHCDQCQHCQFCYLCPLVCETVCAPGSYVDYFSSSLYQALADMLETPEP
Sequence of UniProt P50213 (P50213 whole entry, looked up): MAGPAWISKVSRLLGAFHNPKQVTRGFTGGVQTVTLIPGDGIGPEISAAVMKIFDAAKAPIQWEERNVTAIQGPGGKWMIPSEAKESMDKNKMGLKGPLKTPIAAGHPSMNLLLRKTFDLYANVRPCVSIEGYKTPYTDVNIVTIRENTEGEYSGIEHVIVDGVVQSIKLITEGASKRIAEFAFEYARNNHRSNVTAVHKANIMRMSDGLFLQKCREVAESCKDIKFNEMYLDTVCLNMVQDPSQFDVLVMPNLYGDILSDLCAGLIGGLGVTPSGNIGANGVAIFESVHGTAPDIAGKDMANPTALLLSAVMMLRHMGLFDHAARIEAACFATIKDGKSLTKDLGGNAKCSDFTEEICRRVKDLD
Sequence of UniProt P31943 (P31943 whole entry, looked up): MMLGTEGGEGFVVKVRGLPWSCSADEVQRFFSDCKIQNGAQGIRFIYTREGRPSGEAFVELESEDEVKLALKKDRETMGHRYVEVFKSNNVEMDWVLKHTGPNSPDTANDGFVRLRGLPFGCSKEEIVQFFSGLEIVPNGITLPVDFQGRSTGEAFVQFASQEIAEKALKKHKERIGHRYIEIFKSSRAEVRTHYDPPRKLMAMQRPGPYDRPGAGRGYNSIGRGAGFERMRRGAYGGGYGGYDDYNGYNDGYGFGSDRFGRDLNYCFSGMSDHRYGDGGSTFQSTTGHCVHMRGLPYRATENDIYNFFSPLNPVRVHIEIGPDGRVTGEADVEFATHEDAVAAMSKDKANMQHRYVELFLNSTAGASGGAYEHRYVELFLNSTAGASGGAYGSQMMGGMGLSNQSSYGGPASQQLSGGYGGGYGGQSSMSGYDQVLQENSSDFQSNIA

Target	log2 fold change (bafetinib)	log2 fold change [1]	log2 fold change (nilotinib)	log2 fold change [2]	log2 fold change (dasatinib)	log2 fold change [3]	log2 fold change [4]	log2 fold change [5]	log2 fold change (tipifarnib)	log2 fold change (mubritinib)	log2 fold change [6]	log2 fold change [7]	log2 fold change [8]	log2 fold change [9]	log2 fold change (entinostat)	log2 fold change (vorinostat)	log2 fold change (citarinostat)	log2 fold change (silmitasertib)	log2 fold change [10]	log2 fold change [11]
FUCA1 (UniProt P04066)	-1.16 (active)	-0.001	-0.011	-0.01	-0.009	-0.014	-0.054	0.011	-0.001	-0.008	0.028	-0.028	-0.519 (active)	-0.03	0.014	0.015	0.096	0.019	-0.043	-0.372 (active)
GSK3B isoform 2 (UniProt P49841)	-0.003	0.055	-0.04	0.094	-0.115	0.124	0.055	-0.013	-0.024	-0.008	-0.027	-0.06	-0.055	-0.028	0.005	0.023	0.047	0.012	0.29 (active)	
HNRNPH1 (UniProt P31943)	0.004	0.037	-0.141	-0.236	-0.083	-0.116	0.022	0.055	-0.124	-0.044	0.052	-0.023	-0.075	-0.059	0.118	0.168	0.09	0.024	-0.105	-0.074
HMGN2 (UniProt P05204)	-0.013	-0.189	-0.025	0.022	0.053	0	-0.025	0.04	0.079	0.021	0.071	0.07	0.139	0.027	-0.092	-0.225	-0.129	0.02	0.067	0.151
HSD17B12 (UniProt Q53GQ0)	0.067	-0.039	0.184	-0.039	-0.095	0.002	0.092	-0.02	0.089	-0.018	-0.031	0.005	-0.049	0.066	-0.02	-0.014	0.14	0.037	-0.146	-0.082
HRC (UniProt P23327)	-0.098	-0.147	0.01	-0.017	0.055	-0.039	-0.038	0.037	0.016	0.041	-0.161	0.005	-0.02	-0.056	-0.114	-0.128	-0.011	0.013	0.023	-0.026
GLUD1 (UniProt P00367)	0.25	0.012	0.382 (active)	0.266 (active)	0.056	-0.015	0.173	0.04	0.068	0.046	-0.058	-0.014	-0.043	-0.032	-0.051	-0.061	-0.023	-0.095	0.082	0.052
IDH3A (UniProt P50213)	-0.016	0.021	-0.027	-0.006	-0.005	-0.024	0.045	0.021	-0.001	0.06	0	-0.033	-0.062	-0.005	-0.025	-0.029	0.023	-0.034	-0.021	0.011
